DT40 TDP1 CPT = qHTS for Inhibitors of human tyrosyl-DNA phosphodiesterase 1 (TDP1): qHTS in cells in presence of CPT | 12% of 420,000 active | chicken DT40 Tdp1-/-;hTDP1 cells + 20 nM CPT, ATP luminescence, 48 h | Potency, µM (series often up to 46.2 µM), usual class: inhibitors; also: nearly all actives have a fitted effect of over 55% in size
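Chicken DT40 Tdp1-/- cells stably complemented with human TDP1 were seeded at 400 cells/well in medium containing 20 nM camptothecin, exposed to pin-transferred compounds, and grown at 37 °C for at least 48 hr. Viability was read as ATP luminescence.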
TDP1 cell noCPT = qHTS for Inhibitors of human tyrosyl-DNA phosphodiesterase 1 (TDP1): qHTS in cells in absence of CPT; DT40 Tdp1-/- hTDP1 cells, no CPT, ATP luminescence, 48 h; Potency, µM (top dose mostly 46.2 µM), usual class: inhibitors; 15% of 420,000 active; also: nearly all actives have a fitted effect of over 55% in size
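Chicken DT40 Tdp1-/- cells stably complemented with human TDP1 were seeded at 400 cells/well with DMSO in place of 20 nM camptothecin. After compound pinning, cells grew at least 48 hr at 37 °C; viability read by CellTiter-Glo luminescence.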
S-ASM inh = Inhibitors of Secretory Acid Sphingomyelinase (S-ASM): qHTS; Sphingomyelin phosphodiesterase (Homo sapiens), P17405; placental ASM, HMU-PC fluorogenic substrate, 60 min; Potency, µM (series often up to 57.5 µM), usual class: inhibitors; 0.006% of 340,000 active
Target sequence (P17405 47-631 limits assumed): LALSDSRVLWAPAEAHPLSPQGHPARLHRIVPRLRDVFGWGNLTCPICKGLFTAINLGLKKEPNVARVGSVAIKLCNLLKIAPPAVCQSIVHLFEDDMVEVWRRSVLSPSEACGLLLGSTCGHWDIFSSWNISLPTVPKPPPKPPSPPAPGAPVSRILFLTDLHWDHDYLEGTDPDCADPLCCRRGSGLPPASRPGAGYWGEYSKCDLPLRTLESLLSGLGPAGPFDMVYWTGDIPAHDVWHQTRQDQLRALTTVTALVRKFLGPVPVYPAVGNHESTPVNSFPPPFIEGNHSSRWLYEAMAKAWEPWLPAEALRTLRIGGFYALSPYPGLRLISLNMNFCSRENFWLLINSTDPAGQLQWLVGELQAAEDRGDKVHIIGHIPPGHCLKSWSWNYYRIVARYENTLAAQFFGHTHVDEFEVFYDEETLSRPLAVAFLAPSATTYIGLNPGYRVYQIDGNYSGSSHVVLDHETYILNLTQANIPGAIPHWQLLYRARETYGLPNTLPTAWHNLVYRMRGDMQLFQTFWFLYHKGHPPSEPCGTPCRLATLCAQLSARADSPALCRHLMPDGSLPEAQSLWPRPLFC
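HMU-PC0 cleavage (9 uM final) by human placental ASM, 60 min at 37 °C following 10 min compound exposure at RT; stopped at pH 10, fluorescence Ex 386/Em 447 nm.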
TGFb inhibitor = qHTS for Inhibitors of TGF-b; HepG2 CAGA-GFP TGF-b/SMAD3 reporter, GFP fluorescence, 18 h; TGF-beta stimulated, 500 pg/mL final; Potency, µM (titrated, usually from 46.1 µM), actives largely listed as inhibitors; 1.2% of 410,000 active; AID 588855, 2011; also: nearly all actives have a fitted effect of over 65% in size
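Per well, imaged GFP fluorescence of HEPG2 CAGA-GFP cells gives the signal; cells get compound, then TGF-beta (500 pg/mL final), 18 h at 37 degrees C; %Activity versus -TGF-beta and +DMSO controls.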
HepG2 tox = qHTS for Inhibitors of TGF-b: Cytotox Counterscreen. HepG2 CAGA-GFP viability, ATP luminescence, 18 h. Potency, µM (titrated, usually from 46.1 µM), usual class: cytotoxic. 0.76% of 410,000 active. AID 588856, 2011
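HepG2 CAGA-GFP cells (1000/well, DMEM with 1% FBS) received compound, then TGF-beta at 500 pg/mL final, and were incubated 18 hours at 37 degrees C. Viability was read by CellTiter-Glo luminescence. Media-only wells were set as complete cell-killing and DMSO as no toxicity.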
IL-1B inflam inh = qHTS for Inhibitors of Inflammasome Signaling: IL-1-beta AlphaLISA Primary Screen; THP-1 LPS/ATP IL-1B secretion, AlphaLISA, 16 h; stronger effect = lower value; activity change, % at 57.5 µM; 4.7% of 360,000 active; AID 743279, 2014; in the data active = activity change below about -50%; inconclusive = mostly about -30% to -49%
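THP-1 cells pretreated 1 hr with compounds (up to 57.5 uM final), then stimulated with LPS (250 ng/mL final) plus ATP (1.25 mM final); secreted IL-1B measured by AlphaLISA after 16 hr, decreased signal indicating inhibition.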
Large screens that a line does not name were inactive. A selection: hits, their analogues and other compounds. The true share with any hit is near 19%. Unless noted, calls follow the shape of the dose curve; as a rule, active = well fitted curve in the direction sought with a large enough effect; inconclusive = small, poorly fitted or top-dose-only effect, or another doubt; inactive = no such curve, though single readings can be large; an effect the other way counts as inactive or inconclusive.

Cc1ccc(C2c3[nH]c4ccccc4c3C[C@H]3C(=O)N(c4ccccc4C(=O)NCCN4CCOCC4)C(=O)N23)cc1 (stereo not given in full)	none
COc1ccc(N2CCN(C(=O)Nc3ccccc3C)CC2)cc1	none
O=C(NCCOc1ccccc1)C1=CC=CN2CCS(=O)(=O)N=C12	none
O=C(c1ccc(CN2CCc3ccccc3C2)cc1)N1CCN(c2ccc(F)cc2)CC1	DT40 TDP1 CPT 16µM, TDP1 cell noCPT 13µM, TGFb inhibitor inconclusive, IL-1B inflam inh -63
CC(C)[C@H](NC(=O)Cc1ccccc1)C(=O)OCc1cc(=O)n2c(n1)sc1ccccc12	DT40 TDP1 CPT 15µM, TDP1 cell noCPT 13µM, TGFb inhibitor 16µM
COc1cc(CNc2ncnc3c2ncn3[C@H]2CN(Cc3cccc(C(F)(F)F)c3)C[C@@H](COC(C)=O)O2)cc(OC)c1OC	DT40 TDP1 CPT inconclusive, TDP1 cell noCPT inconclusive (no result: S-ASM inh)
COc1ccc2c(c1)c1c(c(=O)n(-c3ccc(F)c(Cl)c3)c(=O)n1CC(=O)N1CCCC1)n2C	none (no result: S-ASM inh, IL-1B inflam inh)
O=C(NN1C(=O)/C(=C/C=C/c2ccccc2)SC1=S)c1ccncc1	S-ASM inh inconclusive, IL-1B inflam inh -71.6
Cc1ccc(OCc2nc(C#N)c(NCCc3ccccc3)o2)cc1	DT40 TDP1 CPT inconclusive, TDP1 cell noCPT inconclusive, TGFb inhibitor 22µM (no result: S-ASM inh, IL-1B inflam inh)
CCCC(=O)N(CCN1CCOCC1)c1nc2c(C)cccc2s1	IL-1B inflam inh -51.5
Cc1cc(NC(=O)CCCS(=O)(=O)c2nc(-c3cccs3)cc(C(F)(F)F)n2)no1	DT40 TDP1 CPT 2.6µM, TDP1 cell noCPT 2.6µM, TGFb inhibitor 14µM, IL-1B inflam inh -69
Cc1ccc(OCc2cc(C(=O)NC3CCCCC3)no2)cn1	DT40 TDP1 CPT 13µM, TDP1 cell noCPT 8.2µM
CCOc1ccc(-c2csc(NNC3=NCCCCC3)n2)cc1	DT40 TDP1 CPT 10µM, TDP1 cell noCPT 21µM, IL-1B inflam inh -102
C=CCc1cc(C=O)cc(OC)c1OCc1ccc(C(=O)O)cc1	none
CCOc1ccc(C2=NC(c3ccncc3)=Nc3ccc(C)cc3N2)cc1OCC	DT40 TDP1 CPT inconclusive, TDP1 cell noCPT 18µM (no result: S-ASM inh, IL-1B inflam inh)
c1ccc(CCn2nnnc2C(c2cccs2)N2CCN(Cc3ccc4c(c3)OCO4)CC2)cc1 (stereo not given)	DT40 TDP1 CPT inconclusive, TDP1 cell noCPT 23µM, IL-1B inflam inh inconclusive
CCOC(=O)[C@]12CCCC=C1N(Cc1cccc3ccccc13)C(=O)[C@H](CC(=O)N1CCCC1)C2	DT40 TDP1 CPT inconclusive, TDP1 cell noCPT 21µM (no result: S-ASM inh, TGFb inhibitor, HepG2 tox)
CCOc1ccc(C2C(C(=O)OC)=CN(C(C)c3ccccc3)C=C2C(=O)OC)cc1 (stereo not given)	DT40 TDP1 CPT inconclusive, TDP1 cell noCPT 20.6µM
CCOC(=O)n1c(=O)[nH]c2ccc(Br)cc21	TDP1 cell noCPT 18.4µM
COC(=O)CCc1c(COC(C)=O)[nH]c(C(=O)OCc2ccccc2)c1C	none
CC1CCN(C(=O)c2ccc(NS(=O)(=O)c3ccc4[nH]c(=O)[nH]c4c3)cc2)CC1	none
CCN(CC)S(=O)(=O)c1ccc(N2CCCC2)c(NS(=O)(=O)c2ccc(F)cc2)c1	DT40 TDP1 CPT inconclusive, TDP1 cell noCPT 14.6µM
CC(CCl)n1c(=O)c2ccccc2n1C(=O)c1ccccc1 (stereo not given)	TDP1 cell noCPT inconclusive (no result: S-ASM inh, TGFb inhibitor, HepG2 tox)
COc1ccc2[nH]c(CN3CCN(CC=C(C)C)C(CCO)C3)c(C)c2c1 (stereo not given)	none
CCN(CC)S(=O)(=O)c1ccc2c(c1)nc(SCC(N)=O)n2-c1ccc(OC)cc1	TDP1 cell noCPT inconclusive
COc1ccc(C(=O)NCCS(=O)(=O)N2CCN(C(=O)c3ccco3)CC2)cc1	none
COc1ccc(-c2cc3nc(NCCCN(C)C)n(C)c(=O)c3s2)c(C)c1	DT40 TDP1 CPT inconclusive, TDP1 cell noCPT inconclusive, TGFb inhibitor inconclusive, HepG2 tox 3.5µM (no result: S-ASM inh)
CCCCCC(=O)Nc1cccc(S(=O)(=O)NC2=NCCCCC2)c1	none
c1coc(CNc2ncnc3nc[nH]c23)c1	none
CCOc1ccc(Br)cc1C1=CC(=O)C[C@H](c2ccc(OC)cc2)C1	DT40 TDP1 CPT 4.6µM, TDP1 cell noCPT 2.9µM, TGFb inhibitor inconclusive
O=C(c1cccs1)N1C[C@H](n2cc(-c3ccc(F)cc3)nn2)[C@@H](O)C[C@@H]1c1ccc(Cl)cc1	DT40 TDP1 CPT inconclusive, TDP1 cell noCPT inconclusive, TGFb inhibitor inconclusive, IL-1B inflam inh inconclusive (no result: S-ASM inh)
Cc1ccc(-n2nc3c(c2NC(=O)/C=C\c2ccc4c(c2)OCO4)CSC3)cc1	DT40 TDP1 CPT inconclusive, TDP1 cell noCPT 18µM
CCN(Cc1ccccc1)C(=O)CCc1nc(CN2CCN(C(=O)c3ccc([N+](=O)[O-])cc3)CC2)no1	DT40 TDP1 CPT inconclusive, TDP1 cell noCPT inconclusive
O=C(c1cccc(Cl)c1)N1CCC(=O)N([C@H](COCc2ccccc2)Cc2ccccc2)CC1	DT40 TDP1 CPT inconclusive, TDP1 cell noCPT 18.4µM, IL-1B inflam inh inconclusive (no result: S-ASM inh, TGFb inhibitor, HepG2 tox)
COc1cccc(C(=O)N(c2ccccc2)C2C=CS(=O)(=O)C2)c1 (stereo not given)	none
Cc1ccccc1-c1nnc(C2CCN(S(=O)(=O)c3ccc(Cl)cc3)CC2)o1	DT40 TDP1 CPT 5.8µM, TDP1 cell noCPT 3.7µM (no result: S-ASM inh, IL-1B inflam inh)
CNC(=O)c1c(NC(=O)CCS(=O)(=O)c2ccc(C)cc2)sc(C)c1C	DT40 TDP1 CPT inconclusive, TDP1 cell noCPT inconclusive
COc1cc(CNCc2cccc3ccccc23)cc(OC)c1	DT40 TDP1 CPT inconclusive, TDP1 cell noCPT inconclusive, TGFb inhibitor inconclusive
CCOc1ccc(OCC)c(NC(=O)CSc2nc3ccccc3c(=O)n2C)c1	DT40 TDP1 CPT 16µM, TDP1 cell noCPT 21µM
Cc1ccc2nc(Cl)c3cc(C(=O)N4CCCCC4)sc3c2c1	DT40 TDP1 CPT inconclusive (no result: S-ASM inh, IL-1B inflam inh)
